From PubChem BioAssay
Active and inactive are the calls of the source.

Legend:
[1] = system: XIP peptide (Xip251-270) binding; assay: XIP fragment 251-270 binding compounds – biochemical, small-molecule microarray, fluorescence 635/667 nm, 0.1 µg/mL protein, primary screen (AID 1182); details: fluorescent protein binding, 635 nm, higher = more signal, called active from +8 up or from −8 down
XIP peptide (Xip251-270) = assay: compounds binding XIP fragment 251-270 – biochemical, small-molecule microarray, fluorescence 635/667 nm, 0.5 µg/mL protein, primary screen (AID 1183); details: fluorescence 635 nm, higher = more signal
[2] = blood-stage malaria parasite viability loss – strain 3D7, DAPI fluorescence, 100 nL, primary screen (AID 1184);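 note: parasites grown inside human red blood cells in medium with human serum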; details: P. falciparum 3D7 growth, 3 d, higher = more signal
[3] = molecular target: Homeobox protein Hox-A13 (Mus musculus) (UniProt Q62424); assay: disruptors of Hoxa13 oligonucleotide interaction – biochemical, fluorescence polarization, labeled oligonucleotide, primary screen (AID 1185); details: Hoxa13:DNA binding, 15 min, higher = more signal, called active from +8 up or from −8 down
Sequence of Homeobox protein Hox-A13 (Mus musculus) (Q62424 whole entry, looked up): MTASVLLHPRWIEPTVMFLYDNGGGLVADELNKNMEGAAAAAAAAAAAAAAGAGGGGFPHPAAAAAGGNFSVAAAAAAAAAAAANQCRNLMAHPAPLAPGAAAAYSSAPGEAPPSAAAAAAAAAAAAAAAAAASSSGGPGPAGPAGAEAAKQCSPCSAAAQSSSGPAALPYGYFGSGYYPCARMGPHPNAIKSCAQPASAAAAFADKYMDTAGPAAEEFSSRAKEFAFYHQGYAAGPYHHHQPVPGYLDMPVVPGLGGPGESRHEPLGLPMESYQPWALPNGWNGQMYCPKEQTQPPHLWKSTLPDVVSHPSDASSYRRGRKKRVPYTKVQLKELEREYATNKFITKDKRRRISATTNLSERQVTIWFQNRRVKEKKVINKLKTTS

Row | SMILES | composite z-score [1] | composite z-score (XIP peptide (Xip251-270)) | z-score [2] | z-score [3]
1 | Cn1c(=O)n2n(c1=O)[C@H]1[C@H](O)[C@@H]3O[C@@H]3C(=O)[C@H]1CC2 | 0.151 (inactive) | 0.186 | 0.551 | 0.336 (inactive)
2 | COC(=O)CC=C[C@@H](C)[C@@H](C=NO[C@@H]1O[C@H](COC(C)=O)[C@@H](OC(C)=O)[C@H](OC(C)=O)[C@H]1OC(C)=O)OC | -0.865 (inactive) | -0.17 | -0.0925 | -2.16 (inactive)
3 | CC(CCN1CCCCc2nc(C)c(C)cc21)=NOC[C@@H](C)[C@H](OCc1ccccc1)C(C)C | -0.494 (inactive) | -0.3 | 0.318 | -2.47 (inactive)
4 | CO[C@@H]1COC(=O)CC=C[C@H](C)[C@H](OC)COC(=O)[C@H](C)NC(=O)CC=C[C@H]1C | -0.436 (inactive) | 0.82 | -0.382 | 0.189 (inactive)
5 | CO[C@H]1COC(=O)CC=C[C@H](C)[C@@H](OC)COC(=O)[C@@H](C)COC(=O)CC=C[C@@H]1C | -0.0653 (inactive) | -0.396 | -0.276 | -1.42 (inactive)
6 | CC(C)=CCCC(C)=CCON=C1C[C@@H](O)[C@@H](O)[C@@H]2[C@@H]3C(=O)N(C4CCCCC4)C(=O)[C@@H]3CC[C@@H]12 | -0.318 (inactive) | 0.426 | 0.242 | -2.99 (inactive)
7 | CCOC(=O)[C@H](Cc1ccccc1)NC(=O)CCC1CC(OC(=O)NCCc2ccc(F)cc2)CC2(CCCC(COC(=O)NCCc3ccc(Cl)cc3)O2)O1 (some centres not stated) | -0.345 (inactive) | 0.348 | -1.84 | -3.08 (inactive)
8 | CCc1cc2c(nc1CC)CCN(CCC(C)=NOC[C@H]1O[C@H](c3ccccc3)C=C[C@@H]1Oc1ccc(OC)cc1)C2 | 0.248 (inactive) | 0.431 | -1.63 | -3.13 (inactive)
9 | O=C1[C@H]2[C@H]3[C@H](O)[C@H](O)CC(=NOCc4ccccc4)[C@@H]3CC[C@H]2C(=O)N1c1ccc(F)cc1F | -0.228 (inactive) | 0.0159 | -0.545 | 0.941 (inactive)
10 | C#CCCCON=C1C[C@@H](O)[C@@H](O)[C@@H]2[C@@H]3C(=O)N(CCC(=O)OCC)C(=O)[C@@H]3CC[C@H]12 | 0.768 (inactive) | 0.493 | -0.206 | 1.24 (inactive)
11 | CC(C)CON=C1C[C@@H](O)[C@@H](O)[C@@H]2[C@@H]3C(=O)N(C4CCCCC4)C(=O)[C@@H]3CC[C@@H]12 | 0.376 (inactive) | 0.0112 | -0.398 | -4.41 (inactive)
12 | COC(=O)[C@@H]1CC[C@H](C)[C@@H](c2ccc(C)cc2)N1C(=O)c1ccc(C=NO[C@H](C)c2cn([C@@H]3COC[C@H]3O)nn2)cc1 | 0.604 (inactive) | 0.78 | -0.214 | -6.19 (inactive)
13 | CO[C@@H]1COC(=O)CC=C[C@@H](C)[C@@H]2C=C[C@H](O)[C@@H](COC(=O)CC=C[C@H]1C)O2 | 0.0592 (inactive) | 0.853 | 0.338 | -2.1 (inactive)
14 | CCc1cc2c(nc1CC)CCN(CCC(C)=NO[C@@H](C)c1cn([C@H](CO)Cc3ccccc3)nn1)C2 | 0.444 (inactive) | 0.704 | -1.72 | -6.65 (inactive)
15 | C#CCCCON=C1[C@H]2CCn3c(=O)n(C)c(=O)n3[C@H]2[C@H](O)[C@@H]2O[C@H]12 | -0.158 (inactive) | 0.442 | 0.275 | 0.292 (inactive)
16 | CO[C@@H]1COC(=O)[C@@H](C)NC(=O)CC=C[C@@H](C)[C@H](NS(=O)(=O)c2ccc(C)cc2)COC(=O)[C@H](C)NC(=O)CC=C[C@H]1C | 0.199 (inactive) | 0.113 | 0.327 | -0.348 (inactive)
17 | CCOC(=O)CCN1C(=O)[C@H]2[C@H]3[C@H](O)[C@H](O)CC(=NOCc4ccccc4)[C@H]3CC[C@H]2C1=O | -0.207 (inactive) | -0.0274 | 0.172 | 0.313 (inactive)
18 | CCCNC(=O)OC[C@H]1O[C@H](CCON=C(C)CCN2CCCc3nc(C)c(C)cc32)C=C[C@@H]1Oc1ccc(OC)cc1 | -0.0364 (inactive) | 0.527 | -2.33 | -5.56 (inactive)
19 | CCC(=O)[C@@]1(O)C(=O)N2C(=C3C(=O)OCC[C@@H]31)N(Cc1ccccc1)C(C)=C(C(=O)OC)[C@H]2c1ccccc1 | -0.0955 (inactive) | 0.177 | 0.663 | -0.219 (inactive)
20 | COC(=O)CC=C[C@@H](C)[C@@H](C=NO[C@H](C)c1cn([C@@H]2COC[C@H]2O)nn1)NS(=O)(=O)c1ccc(C)cc1 | -0.362 (inactive) | 0.486 | 0.781 | -1.63 (inactive)
21 | COCOc1ccc(Br)cc1C(=O)[C@@H]1O[C@H]1c1cccc(OC)c1 | -0.0455 (inactive) | 0.106 | 0.194 | -1.99 (inactive)
22 | COc1cccc([C@H]2Oc3ccc(OC)cc3C(=NO[C@@H]3O[C@H](COC(C)=O)[C@@H](OC(C)=O)[C@H](OC(C)=O)[C@H]3OC(C)=O)[C@@H]2O)c1 | -0.481 (inactive) | -0.172 | 0.956 | -5.19 (inactive)

Row | SMILES | composite z-score [1] | composite z-score (XIP peptide (Xip251-270)) | z-score [2] | z-score [3]
23 | CC(C)CON=C1C[C@@H](O)[C@@H](O)[C@@H]2[C@@H]3C(=O)N(C[C@@H]4CCCO4)C(=O)[C@@H]3CC[C@@H]12 | -0.0867 (inactive) | 0.205 | 0.192 | -0.771 (inactive)
24 | COC(=O)[C@@H]1CC[C@H](C)[C@@H](c2ccc(C)cc2)N1C(=O)c1ccc(C=NO[C@H](C)c2cn([C@H](CO)Cc3ccccc3)nn2)cc1 | -0.402 (inactive) | 0.658 | -1.76 | -5.94 (inactive)
25 | CC(=O)OC[C@H]1O[C@H](CCON=C2[C@H]3CCn4c(=O)n(-c5ccccc5)c(=O)n4[C@H]3[C@H](O)[C@@H]3O[C@H]23)C=C[C@@H]1OC(C)=O | 0.149 (inactive) | -0.325 | -0.374 | -1.83 (inactive)
26 | CO[C@@H]1COC(=O)CC=C[C@@H](C)[C@H](OC)COC(=O)[C@@H](C)COC(=O)CC=C[C@H]1C | -0.0671 (inactive) | -0.497 | 0.301 | 0.372 (inactive)
27 | COc1cccc([C@H]2Oc3ccc(OC)cc3C(=NO[C@@H](C)c3cn([C@H](CO)Cc4ccccc4)nn3)[C@@H]2O)c1 | 0.213 (inactive) | 0.502 | -0.868 | -6.48 (inactive)
28 | CO[C@@H]1C=CCC(=O)N2CCC[C@H]2C(=O)OC[C@@H](C)C(=O)OC[C@H]1C | 0.229 (inactive) | 0.826 | 0.432 | 0.772 (inactive)
29 | Cc1cc2c(c(=O)o1)[C@@H](O)[C@H]1O[C@H]1C2=O | -0.483 (inactive) | 0.274 | -0.807 | -1.3 (inactive)
30 | CC(C)=CCCC(C)=CCON=C1C[C@@H](O)[C@@H](O)[C@@H]2[C@@H]3C(=O)N(C(C)(C)C)C(=O)[C@@H]3CC[C@H]12 | -0.007 (inactive) | 0.427 | 1.46 | 0.263 (inactive)
31 | COc1ccc(C#C[C@@H]2C=C[C@H](OC(C)=O)[C@@H](COC(C)=O)O2)cc1 | 3.11 (inactive) | 0.443 | 0.714 | -2.53 (inactive)
32 | CO[C@H]1COC(=O)CC=C[C@H](C)[C@@H](OC)COC(=O)[C@H](C)COC(=O)CC=C[C@@H]1C | 0.163 (inactive) | -0.337 | 0.916 | 0.296 (inactive)
33 | CC(C)=NO[C@H](C)c1cn([C@H](CO)Cc2ccccc2)nn1 | -0.662 (inactive) | 0.0455 | 0.28 | 0.584 (inactive)
34 | COc1ccc(COC(=O)NN=C2C[C@@H](O)[C@@H](O)[C@@H]3[C@@H]4C(=O)N(c5ccc(F)cc5F)C(=O)[C@@H]4CC[C@H]23)cc1 | 0.051 (inactive) | 0.393 | -1.93 | -6.79 (inactive)
35 | Cc1ccc(S(=O)(=O)NC(CCc2ccccc2)CC(=O)C(C)(C)C)cc1 (configuration not stated) | 0.275 (inactive) | -0.113 | -0.268 | -3.68 (inactive)
36 | CCOC(=O)[C@H](CC(C)C)NC(=O)CCC1CC(OC(=O)NCc2ccc3c(c2)OCO3)CC2(CCCC(COC(=O)NCc3cccc(C(F)(F)F)c3)O2)O1 (some centres not stated) | 0.319 (inactive) | 0.348 | -2.06 | -1.71 (inactive)
37 | C=CC[C@@H]1C=C[C@H](ON=C2[C@H]3CCn4c(=O)n(-c5ccccc5)c(=O)n4[C@H]3[C@H](O)[C@@H]3O[C@H]23)[C@@H](CO)O1 | 0.372 (inactive) | 0.287 | -0.605 | -2.05 (inactive)
38 | CSCC[C@@H]1NC(=O)CC=C[C@@H](C)COC(=O)[C@@H](C)COC1=O | -0.082 (inactive) | -0.318 | -0.866 | 0.572 (inactive)
39 | COC(=O)CC=C[C@@H](C)[C@@H](C=NO[C@@H](C)c1cc(-c2c(C)cc(C)cc2C)no1)NS(=O)(=O)c1ccc(C)cc1 | -0.105 (inactive) | -0.91 | -0.842 | -2.92 (inactive)
40 | CCOC(=O)[C@H](CC(C)C)NC(=O)CCC1CC(OC(=O)NCc2cccc3ccccc23)CC2(CCCC(COC(=O)NCCCN3CCCC3=O)O2)O1 (some centres not stated) | -0.0359 (inactive) | 0.524 | -1.92 | -4.61 (inactive)
41 | O=C1[C@H]2[C@H]3[C@H](O)[C@H](O)CC(=NOC[C@@H](O)COCc4ccco4)[C@H]3CC[C@H]2C(=O)N1C[C@@H]1CCCO1 | -0.149 (inactive) | 0.605 | 0.523 | -0.514 (inactive)
42 | CCOC(=O)NN=C1C[C@@H](O)[C@@H](O)[C@@H]2[C@@H]3C(=O)N(c4cccc(Oc5ccccc5)c4)C(=O)[C@@H]3CC[C@H]12 | 0.389 (inactive) | 0.0776 | 0.275 | 1.22 (inactive)
43 | C[C@@H]1NC(=O)[C@@H](C)COC(=O)[C@H](C)NC(=O)[C@@H](C)COC1=O | -0.287 (inactive) | 0.158 | -1.46 | 0.969 (inactive)
